Screens from PubChem BioAssay.
D2 antag = D2 dopamine receptor (human) antagonism | HEK293 TREx D2 cells, calcium flux, dopamine EC80 | 340,000 compounds, 2% hits | inhibition, % at 10 µM | P14416; in the data active = inhibition above about 30%; inactive = below that, where a call was filed; also: 0% is about no effect
Target sequence (P14416 whole entry, looked up): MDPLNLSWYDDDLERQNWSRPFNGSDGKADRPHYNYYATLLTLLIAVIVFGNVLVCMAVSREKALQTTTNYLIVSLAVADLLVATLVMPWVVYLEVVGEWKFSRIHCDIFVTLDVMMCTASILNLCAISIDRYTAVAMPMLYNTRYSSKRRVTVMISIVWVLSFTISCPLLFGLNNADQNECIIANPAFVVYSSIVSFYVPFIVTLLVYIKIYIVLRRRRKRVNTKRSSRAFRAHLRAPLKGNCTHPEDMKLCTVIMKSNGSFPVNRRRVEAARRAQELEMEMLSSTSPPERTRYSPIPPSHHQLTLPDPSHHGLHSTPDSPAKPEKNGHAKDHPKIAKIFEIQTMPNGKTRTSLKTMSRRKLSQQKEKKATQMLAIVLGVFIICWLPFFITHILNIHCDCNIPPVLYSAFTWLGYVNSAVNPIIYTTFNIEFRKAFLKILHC
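Compounds are added to dye-loaded, induced HEK293 T-REx cells coupled to calcium release via D2; after a 3 min kinetic read an EC80 dopamine stimulus is given and fluorescence is recorded for 3 more min.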
D2 PAM-1 = potentiates the human D2 dopamine receptor allosterically; 360,000 compounds, 0.23% hits; P14416; DiscoveRx D2 beta-arrestin cells, luminescence, 90 min; 100% = 57 uM dopamine signal; potentiation, % (test concentration not listed); in the data active = potentiation above about 50%; inconclusive = mostly about 30% to 49%
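PathHunter D2 cells, attached overnight at 37 deg C, received compound in DMSO plus dopamine at EC20 (50 nM final) for 90 min at 37 deg C. Beta-arrestin recruitment was read as luminescence after 1 h with detection reagent at ambient temperature.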
D2 ag-1 = agonists of human D2 dopamine receptor (beta-arrestin). P14416. activation, % (test concentration not listed). 360,000 compounds, 0.084% hits. DiscoveRx PathHunter D2 beta-arrestin, luminescence, 90 min; 100% = 57 uM dopamine signal; in the data active = activation above about 40%; inconclusive = between about 15% and that limit
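DiscoveRx PathHunter D2 beta-arrestin cells (2,100/well) attached overnight, then compound-stimulated 90 min at 37 C in HBSS/10 mM HEPES/0.1% Tween-20 buffer; beta-galactosidase complementation read by luminescence after 1 h at ambient temperature. Dopamine 57 uM final (EC100) as control.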
D2 PAM-2 = positive allosteric modulators of human D2 dopamine receptor. P14416. HEK293 T-REx D2, calcium flux, EC20 dopamine potentiation. potentiation, % at 10 µM. 340,000 compounds, 0.34% hits. AID 485347;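 active = potentiation over 3 SD above the plate norm, cut at about 30% in these data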; also: 0% is about no effect
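Tetracycline-induced Hek293 Trex D2 cells, force-coupled to calcium, loaded with no-wash calcium dye. Compound added with 180 s kinetic read for agonism, then EC20 dopamine and a further 180 s read for potentiation.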
D2 ag-2 = activates the human D2 dopamine receptor; P14416; HEK293 T-REx D2 cells, calcium flux agonist mode; activation, % at 2 µM; 340,000 compounds, 0.53% hits;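 active = activation over 3 SD above normal in the single-dose calcium agonist read, cut at about 30% in these data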; also: 0% is about no effect
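HEK293 Trex D2 cells, tetracycline-induced, o/n 30 C 5% CO2; no-wash Ca dye, RT 30–90 min; 10-cycle baseline, 23 nl cpd added, kinetic Ca read 180 s; agonist hits = positive Ca response.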
An asterisk follows results filed as active; ? = inconclusive; / = not tested or not shown. This is a sample that favours compounds with a hit; in the whole collection about 2.4% have one here.

SMILES	D2 antag	D2 PAM-1	D2 ag-1	D2 PAM-2	D2 ag-2
CCOC(=O)c1cc(-c2ccc(OC)cc2)n(CCC(=O)NCCN2CCC(C)CC2)c1C	66*	-11	-2	-21	1
COc1cc(O)c(C(CC(=O)N2CCCC(C)C2)c2ccc(N(C)C)cc2)c(OC)c1 (configuration not stated)	31*	-11	-5	-4	0
Cn1cccc1Cc1nnc(SCC(=O)NC2CCCC2)n1-c1ccc(F)cc1	36*	2	-3	-1	2
COc1cccc(C2/C(=C(\O)c3ccc4c(c3)OCO4)C(=O)C(=O)N2CCN(C)C)c1OC (configuration not stated)	41*	-10	-3	4	-2
O=C1CSC(=S)N1/N=C/c1cc(Br)c(O)c(Br)c1	-41	1	-6	-19	85*
COc1cccc(CNC(=O)CSc2n[nH]c(-c3ccccc3Cl)n2)c1OC	/	/	/	-1	-2
CC1CCCN(c2nc3c(c(=O)[nH]c(=O)n3C)n2CCSc2nc3ccccc3o2)C1 (configuration not stated)	6	-3	-3	12	1
COc1ccc(OCCOC(=O)c2ccc(F)c(S(=O)(=O)N3CCOCC3)c2)cc1	49*	-1	3	3	18
O=C(C1CCN(c2nnc(-n3cccc3)s2)CC1)N1CCN(Cc2ccc3c(c2)OCO3)CC1	32*	-4	4	-20	71*
COc1cc(OC)cc(C(=O)Nc2ccc(S(=O)(=O)Nc3nc(C)cc(C)n3)cc2)c1	34*	-4	5	1	-1
N#Cc1sc2nc(C3CC3)cc(-c3ccccc3)c2c1N	1	-17	-3	8	-1
COc1cccc(NS(=O)(=O)c2ccc3[nH]cc(C(=O)N(C)C4CCCCC4)c(=O)c3c2)c1	/	/	/	-7	0
Cc1cc(C)c2c(n1)nn1c(C)c(CCC(=O)NCc3ccc(Cl)cc3)c(C)nc21	/	/	/	12	-1
CC(=O)Nc1sc(NC(=O)c2ccccc2)nc1-c1cccs1	-14	-1	4	-7	0
O=C(c1ccc(Cl)cc1)N1CCCCC1CCN1CCOCC1 (configuration not stated)	/	/	/	10	-1
C(=C\c1ccccc1)/CN1CCN(C(c2ccccc2)c2ccccc2)CC1	53*	/	/	/	/
CNC(=O)c1ccc(NC(=O)C2CCN(S(=O)(=O)c3cccc(C(F)(F)F)c3)CC2)cc1	30*	14	1	-2	1
Cc1ccccc1C(=O)Nc1cccc(C(=O)OCc2cc(=O)n3c4c(sc3n2)CCCC4)c1	/	/	/	-2	-1
COc1ccc(-n2c(=O)c3sc4ccccc4c3n(C)c2=O)cc1	/	/	/	4	0
COc1ccc(/C=C2\SC(c3ccc(C)cc3)=NC2=O)cc1OC	5	-11	-7	1	7
Cc1ccc(NC(=O)c2ccc3c(c2)NC(=O)c2ccccc2S3)cc1	/	/	/	-15	/
N#C/C(=C/c1ccncc1)c1nc2ccccc2s1	4	-7	8	-2	30*
CCN(CC(=O)Nc1cc(Cl)ccc1C)C(=O)CSCc1c(C)noc1C	33*	-10	0	-16	0
CCCCOC(=O)/C(=C\c1ccc([N+](=O)[O-])o1)NC(=O)c1ccccc1	-14	15	0	36*	0
CCOc1ccc(NC(=O)Cn2cnc3c(oc4ccccc43)c2=O)cc1	/	/	/	-15	-1
SMILES	D2 antag	D2 PAM-1	D2 ag-1	D2 PAM-2	D2 ag-2
CC(C)CN(C(=O)c1cccc(S(=O)(=O)N2CCN(c3ccc(F)cc3)CC2)c1)C1CCS(=O)(=O)C1 (configuration not stated)	35*	-21	-4	-8	0
c1ccc(-c2noc(CN3CCN(c4ccccc4)CC3)n2)cc1	/	-3	3	/	/
N/C(=N\OC(=O)c1cccc(F)c1)c1ccccc1	-2	57*	?	5	0
Cc1cc(N/N=C/c2ccc(O)cc2O)nc(-c2ccccc2O)n1	-9	?	41*	2	0
COc1ccc(CN2C3CCC2CC(NC(=O)c2cc(OC)c(OC)c(OC)c2)C3)cc1 (configuration not stated)	/	-3	-6	-28	/
O=C1CCC(c2ccccc2)N1C(=O)c1cccnc1 (configuration not stated)	-6	-4	0	38*	-1
O=C(Nc1ccccc1SC(=O)c1ccccc1)c1ccccc1	/	-12	15	/	/
Cc1nn(C(=O)c2ccc(Br)cc2)c(C)c1S(=O)(=O)N1CCOCC1	/	/	/	-6	-1
COc1ccc(-c2nc3c4ccccc4n(CC(=O)N4CCN(c5ccc(F)cc5)CC4)c(=O)n3n2)cc1	/	/	/	16	/
CCOc1ccc(NC(=O)c2ccc(F)c(S(=O)(=O)NCc3ccc4c(c3)OCO4)c2)cc1	/	/	/	-1	0
COc1ccc(S(=O)(=O)Nc2cc3c(cc2NCc2ccccc2)n(C)c(=O)n3C)cc1	/	/	/	5	/
Cc1cccc(CNC(=O)CCCN2C(=O)COc3ccc(C)cc32)c1	/	/	/	26	-1
O=C(c1ccc(Br)s1)N1CCN(Cc2ccc3c(c2)OCO3)CC1	78*	-22	0	-23	0
CCOc1cc(/C=N/NC(=O)c2nnn(-c3nonc3N)c2C)ccc1OCc1ccc(F)cc1	-7	1	8	9	1
Cc1ccc(NC2=C(Cl)C(=O)OC2NC(=O)c2ccccc2)cc1 (configuration not stated)	55*	-6	-1	-4	1
O=C(Oc1ccccc1C(=S)N1CCOCC1)c1ccc([N+](=O)[O-])cc1[N+](=O)[O-]	-13	58*	?	-4	1
O=C(Nc1cccc(S(=O)(=O)C(F)F)c1)c1ccc(S(=O)(=O)N2CCCC2)cc1	59*	4	3	-15	-1
COc1ccc(N(Cc2cc3ccccc3[nH]c2=O)S(=O)(=O)c2ccc(OC)cc2)cc1	9	-44	-2	-24	-2
CCOC(=O)C1(CCc2ccccc2)CCN(Cc2c(O)cccc2OC)CC1	37*	-2	-4	-20	0
Cc1cc(OC(C)C(=O)N(Cc2ccco2)Cc2ccco2)cc(C)c1Cl (configuration not stated)	/	/	/	/	0
Cc1cc(C)c(C(=O)c2ccc(C(=O)NC(C)(C)C)cc2)c(C)c1	40*	-2	-1	0	0
COc1ccc(OC)c(/C=C/C(=O)Nc2ccc3c(c2)CCC3)c1	49*	-42	-2	-26	-1
Cc1ccccc1-c1nc(C#N)c(N2CCC(C)CC2)o1	31*	-1	-2	1	0
COc1ccc(Cl)cc1NC(=O)C(C)n1nnc2sc3c(c2c1=O)CCCC3 (configuration not stated)	/	/	/	-11	0
Cc1cc(N/N=C/c2ccccc2O)nc(-c2ccccc2O)n1	4	-19	-2	2	-1
